Records with an inconclusive call do not appear.

A short description of the experiment: qHTS Assay for Lipid Storage Modulators (AID 1519). Conditions: Drosophila S3 cells, BODIPY lipid droplet/cell ratio, laser cytometry; measured here: lipid channel max response; cells loaded with oleic acid. The procedure, abridged: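 Cells seeded at 5,000 per well were treated with compounds over a concentration series and loaded with oleic acid (400 uM, as added). Lipid droplet fluorescence (488 nm excitation, 500-530 nm channel) was read by laser-scanning cytometry and normalized to 20 uM Triacsin C.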
Background: qHTS replaces the single test concentration by a dilution series.
`CS(=O)(=O)N1CCC2(CCCN(Cc3ccncc3)C2)CC1`: the max response came to 25.1%.

As to `c1ccc(CN2CC[C@@]3(CCCNC3)C2)cc1`, the max response is 14.7%.

Turning to `O=C(c1ccncc1)N1CCC[C@@]2(CCN(Cc3nccs3)C2)C1`, the max response amounted to 15.4%.

In the case of `COc1c2c(cc3c1OCO3)CC[N+](C)=C2`, the max response came to 18.3%.

As for `c1cc(CN2CC3(CCNCC3)C2)ccn1`, the max response amounted to 9.29%.

`c1csc(CN2CC[C@@]3(CCCNC3)C2)n1`: the max response was 1.97%.

Turning to `COC(=O)N1CCC2(CCCN(C)C2)CC1`, the max response is 8.69%.

For `c1ccc(CN2CCC3(CCNCC3)CC2)cc1`, the max response was found to be 27.4%.

On to `Cc1noc(C)c1C(=O)N1CCC2(CCCN(CC(C)C)C2)CC1`, for which the max response was -1.22%.

For the compound `CN1CC[C@@]2(CCCN(C(=O)c3ccncc3)C2)C1`, the max response was 8.97%.

For `c1cnc(N2CCCC3(CCNCC3)C2)nc1`, the max response is 19.3%.

As for `c1ccc(N2CC3(CCNCC3)C2)cc1`, the max response amounted to 20.7%.

Turning to `CN1CC[C@@]2(CCCN(C(=O)Oc3ccccc3)C2)C1`, the max response was 22%.

For the compound `c1csc(CN2CCC3(CCNCC3)CC2)n1`, the max response came out at 11%.

Turning to `O=C(Nc1ccccc1)N1CC[C@@]2(CCCN(C(=O)Oc3ccccc3)C2)C1`, the max response was determined as 23.4%.

Take `O=C(c1csnn1)N1CCC2(CC1)CN(Cc1ccncc1)C2`: the max response stood at 14.2%.

Consider `CC(C)NC(=O)N1CC[C@@]2(CCCNC2)C1`, for which the max response turned out to be 18.1%.

For the compound `c1ccc(N2CC3(CCNCC3)C2)nc1`, the max response is 14.7%.

As for `CC(C)NC(=O)N1CCC2(CC1)CCN(C(=O)Oc1ccccc1)CC2`, the max response was -6.43%.

For `C=C(C)c1cc2cc(C(C)=O)c(O)cc2o1`, the max response was determined as 19.8%.

Regarding `CC(C)NC(=O)N1CCCC2(CCN(C(=O)Oc3ccccc3)CC2)C1`, the max response is 29.9%.

With `CN1CCCC2(CCN(C(=O)Oc3ccccc3)CC2)C1`, the max response is -1.11%.

In the case of `CC(C)CN1CCC2(CC1)CCN(S(C)(=O)=O)CC2`, the max response is -17.2%.

`CN1CCCC2(CCN(C(=O)c3csnn3)CC2)C1`: the max response is -6.49%.

With `CC(C)CN1CCCC2(CCN(C(=O)c3ccncc3)CC2)C1`, the max response turned out to be 20.9%.

For the compound `O=C(c1ccco1)N1CCC[C@@]2(CCN(Cc3ccncc3)C2)C1`, the max response worked out at 9.36%.

Consider `O=C(Nc1ccccc1)N1CC2(CCN(C(=O)Oc3ccccc3)CC2)C1`, for which the max response was determined as 22.2%.

Consider `CC(C)CN1CC[C@@]2(CCCN(C(=O)c3ccncc3)C2)C1`, for which the max response was determined as 4.49%.

For `Cc1noc(C)c1C(=O)N1CCC[C@@]2(CCN(CC(C)C)C2)C1`, the max response was 15.4%.

In the case of `CC(C)CN1CC2(CCN(C(=O)Oc3ccccc3)CC2)C1`, the max response is 1.27%.

In the case of `O=C(Oc1ccccc1)N1CCC2(CCCN(Cc3ccccc3)C2)CC1`, the max response is 4.78%.

`N#Cc1cccc(NC(=O)N2CC3(CCN(C(=O)Oc4ccccc4)CC3)C2)c1`: the max response was 2.3%.

Regarding `O=C(c1cnccn1)N1CCC2(CC1)CN(Cc1ccncc1)C2`, the max response amounted to 3.49%.

On to `CN1CCCC2(CCN(C(=O)c3ccco3)CC2)C1`, for which the max response is -25.6%.

Turning to `O=C(Nc1cccc(F)c1)N1CC2(CCNCC2)C1`, the max response came out at 12.8%.

These data come from PubChem BioAssay (NCATS).
